Laboratory results: PubChem BioAssay AID1963318 (National Center for Advancing Translational Sciences (NCATS), 2024)
About 100 (7.7%) of roughly 1,300 compounds were called active. About 19% were inconclusive and are not listed. Calls follow the shape of the dose curve; as a rule, active = well fitted activation curve with a large enough effect; inconclusive = small, poorly fitted or top-dose-only effect; inactive = no such curve, though single readings can be large or run the other way. Not all results are given here.

Biological target: Luciferin 4-monooxygenase (Photinus pyralis) (UniProt P08659)
Test: Firefly luciferase (FLuc-C-HiBiT) SDR gain of signal screen - without ATP; also: nearly all actives have a fitted effect of over 55% in size
Conditions: Purified FLuc-C-HiBiT, Nano-Glo HiBiT luminescence, no ATP; series mostly up to 32.7 µM; activation (signal gain): at the top concentration
From the text: PI: James Inglese Ph.D. National Center for Advancing Translational Sciences (NCATS), National Institute of Health (NIH), Maryland Discovery and optimization of novel protein-binding ligands underlies many of the methods and applications of biology, drug discovery, clinical diagnostics, and environmental toxicology. Assays for detecting the interaction of, for example, a molecule with a macromolecular target also referred to here as the target of interest (TOI) is dependent on a compatible output technology. Depending on the nature and knowledge surrounding the TOI, whether a receptor, enzyme, regulatory subunit or scaffold, or a sequence-defined nucleic acid folded into a complex tertiary structure, assay strategies can vary widely. Here we exploit ligand-biased changes in the structural dynamics of the target protein to control reporter alpha complementation allowing a non-competitive, non-functional, non-separation measure of ligand-target interaction. […] Secondly, we show the specificity and sensitivity of the SDR for the Abelson tyrosine kinase (ABL1) compared to the serine/threonine protein kinase A, using an enriched chemical library of 128 compounds selected, in part, for activity annotated with ABL1 kinase activity using the Pharos database (3). References: (1) A. S. Dixon et al., NanoLuc Complementation Reporter Optimized for Accurate Measurement of Protein Interactions in Cells. ACS Chem Biol 11, 400-408 (2016). […] Chemistry & Biology, 19, 1060 - 1072 (2012). (3) K. J. Kelleher et al., Pharos 2023: an integrated resource for the understudied human proteome. Nucleic Acids Res 51, D1405-D1416 (2023).
1. Reagent. Dispense 4 uL FLuc-C-HiBiT enzyme-buffer solution per well at a final enzyme concentration of 10 nM with or without 10 uM ATP into columns 2-48 of white, solid bottom medium bind 1536-well plates (Greiner Bio-One) by BioRaptr 2. Dispense respective buffer without enzyme at 4 uL/well in column 1 of assay plates. 2. Compounds. Library compounds and PTC124 control added at 23 nL per well, transfer by Pin Tool. 3. Incubation. Incubate enzyme and compounds at room temperature for >30 min, protect from light. 4. Reagent. (SDR assay) Add 3 uL/well of Nano-Glo HiBiT reagent (Promega) to assay plates for SDR assay without ATP. 5. Incubation. Incubate enzyme and substrate or detection reagent at room temperature for 5-10 min, protect from light. 6. Detector. HiBiT SDR assay measured using CCD-based camera (ViewLux) with settings as follows: Exposure, 1 sec; Gain, High; Speed, Slow; Binning, 2X. REFERENCES: Inglese J, Shamu CE and Guy RK, Reporting data from high throughput screening of small molecule libraries, Nature Chemical Biology, 2007, 3(8): 438-441. doi.org/10.1038/nchembio0807-438.
Potency is read from the fitted curve at half-maximal effect.

Luciferin 4-monooxygenase (Photinus pyralis), sequence (P08659 whole entry, looked up): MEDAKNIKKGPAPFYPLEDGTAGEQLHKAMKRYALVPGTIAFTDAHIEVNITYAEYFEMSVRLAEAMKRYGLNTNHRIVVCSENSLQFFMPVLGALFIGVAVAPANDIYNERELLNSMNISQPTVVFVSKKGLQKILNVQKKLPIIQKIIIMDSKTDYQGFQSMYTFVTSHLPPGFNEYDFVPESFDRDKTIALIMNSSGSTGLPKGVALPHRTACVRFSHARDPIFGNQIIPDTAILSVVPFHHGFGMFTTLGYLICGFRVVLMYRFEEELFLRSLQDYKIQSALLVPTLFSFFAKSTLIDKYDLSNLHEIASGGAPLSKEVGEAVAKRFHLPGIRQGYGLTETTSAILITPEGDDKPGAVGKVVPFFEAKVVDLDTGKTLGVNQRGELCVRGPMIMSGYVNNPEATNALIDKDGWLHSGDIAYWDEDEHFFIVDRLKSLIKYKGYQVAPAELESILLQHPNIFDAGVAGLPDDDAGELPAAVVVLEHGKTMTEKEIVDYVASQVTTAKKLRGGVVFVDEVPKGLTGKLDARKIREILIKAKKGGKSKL

SMILES | activation (signal gain) | Potency
CC(=O)Nc1ccc(NC(=O)CCCc2nc(-c3ccc(C(C)(C)C)cc3)no2)cc1 | 24.7% (inactive) | 
Cc1ccc(Cl)cc1-n1ncc2c(N3CCC(C(N)=O)CC3)ncnc21 | 12% (inactive) | 
CCOC(=O)C1CCN(C(=O)c2cccc3c2CCN3C(=O)Nc2ccccc2)CC1 | 16.3% (inactive) | 
CN1CCN(C[C@@H]2CN(C(=O)CCCc3ccccc3)C[C@@H]2CO)CC1 | 8.6% (inactive) | 
CC(=O)c1nn(-c2ccc(OC(F)(F)F)cc2)nc1Nc1ccccc1 | 14.5% (inactive) | 
Cc1ccc(Nc2c(-c3ccc(N(C)C)cc3)nc3nc[nH]n23)cc1 | 18.3% (inactive) | 
OCC1CCCN(c2ncnc3c2cnn3-c2ccccc2)C1 (configuration not stated) |  | 1.76 µM (active)
O=C(CCCc1ccccc1)N1CCC2(CC1)CC(O)CCO2 (configuration not stated) | 21.2% (inactive) | 
Cc1cc2nn(-c3ccc(Cl)cc3)nc2cc1NC(=O)C(C)C | 17.2% (inactive) | 
Cc1cccc(C(=O)Nc2ccc(-c3nc4ccccc4s3)c(C)c2)c1 | 21.9% (inactive) | 
Cc1nn(-c2ccc(C(C)C)cc2)c(C)c1[C@@H]1C=C[C@@H](NC(=O)Nc2ccccc2)C1 | 14.5% [at 49.3 µM] (inactive) | 
COc1ccccc1OC1(C(=O)O)CCN(c2ncnc3nc[nH]c23)CC1 | 11.8% (inactive) | 
COc1ccc(-c2nc3ccccc3s2)cc1NC(=O)COc1ccccc1C | 7.67% (inactive) | 
Oc1cccc(-c2cc3c(cn2)CN(Cc2cccnc2)CCN3)c1 | 18.1% [at 49.3 µM] (inactive) | 
O=C(NCC1CC1)C1CCN(C(=O)c2ncn3c2COC(c2ccccc2)C3)CC1 (configuration not stated) | 12.6% (inactive) | 
Cc1cccc(-c2cccc(NC(=O)C3CCCN(C(=O)CC(F)(F)F)C3)c2)c1 (configuration not stated) | 12.4% (inactive) | 
Oc1ccc(-c2nc(C3CC3)nc3c2CCN(Cc2cccc(F)c2)CC3)cc1 | 9.06% (inactive) | 
CC(C)C(=O)Nc1cc(-c2nc3ccccc3s2)ccc1Cl | 11.7% (inactive) | 
COc1cccc(-c2nc3ccc(-c4ccc5c(c4)OCO5)cc3o2)c1OC | 24.4% (inactive) | 
Cc1ccc(-c2nc(C(=O)N(C)Cc3ccccc3)no2)cc1 | 13.1% (inactive) | 
CN1c2cc(C(=O)Nc3ccccc3)ccc2C(=O)N2CCCCCC21 (configuration not stated) | 17% (inactive) | 
OC1(CN2CCCCC2)CCN(c2nc3ccccc3s2)C1 (configuration not stated) | 16% (inactive) | 
Cn1ccnc1CN1CCc2nc(C(=O)Nc3ccccc3)oc2CC1 | 18.4% [at 49.3 µM] (inactive) | 
Cc1nn(-c2ccc(C(C)(C)C)cc2)c(C)c1[C@@H]1C=C[C@@H](NC(=O)c2ccco2)C1 | 9.96% [at 49.3 µM] (inactive) | 
CCc1cccc(NC(=O)c2cc(-c3ccccc3)n[nH]2)c1 | 25.8% (inactive) | 
Cc1ccc(C2Cn3nnc(C(=O)N4CCC(C(=O)NCCc5ccccc5)CC4)c3CO2)cc1 (configuration not stated) | 9.42% (inactive) | 
Cc1nn(-c2ccc(C(C)C)cc2)c(C)c1[C@@H]1C=C[C@@H](NC(=O)CC2(CC(=O)O)CCCC2)C1 | 15.4% (inactive) | 
